Records with an inconclusive call do not appear. Activity calls are given as the source filed them. Unless noted, the call rests on the fitted dose curve.

A short description of assay [1]: qHTS for Inhibitors of the Functional Ribonucleoprotein Complex (vRNP) of Lassa (LASV) Arenavirus: LASV Primary Screen - GLuc reporter signal (AID 1347082; calls by dose curve; tested in HEK293 reporter line; further: on the % scale 0 is the no-effect control and ±100 the full control effect; nearly all actives have a fitted effect of over 60% in size).
Assay [2] is described as follows: qHTS for Inhibitors of the Functional Ribonucleoprotein Complex (vRNP) of Lassa (LASV) Arenavirus: Viability assay - alamar blue signal for LASV Primary Screen (AID 1347083; calls by dose curve; tested in HEK293 reporter line; further: nearly all actives have a fitted effect of over 80% in size; further: potency means the concentration at half of the fitted maximal effect).
A short description of assay [3]: qHTS for Inhibitors of the Functional Ribonucleoprotein Complex (vRNP) of Lymphocytic Choriomeningitis Arenaviruses (LCMV): Viability assay - alamar blue signal for LCMV Primary Screen (AID 1347085; calls by dose curve; tested in HEK293 reporter line; further: nearly all actives have a fitted effect of over 80% in size; further: potency means the concentration at half of the fitted maximal effect).
The target of assay [4] is Nucleoprotein (Lymphocytic choriomeningitis virus (strain Armstrong)) (UniProt P09992). Put plainly: qHTS for Inhibitors of the Functional Ribonucleoprotein Complex (vRNP) of Lymphocytic Choriomeningitis Arenaviruses (LCMV): LCMV Primary Screen - GLuc reporter signal (AID 1347086). Further: nearly all actives have a fitted effect of over 70% in size. Further: potency means the concentration at half of the fitted maximal effect. On activity change, negative = inhibition: on the % scale 0 is the no-effect control and ±100 the full control effect.
Assay [5] in a line: Cytotoxicity counterscreen for inhibitors of SARS-CoV-2 cell entry (AID 1645845). Further: nearly all actives have a fitted effect of over 50% in size. Summed up:
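48 h compound treatment (after 1 h preincubation), HEK293-ACE2 cells, 37 C/5% CO2; ATP luminescence endpoint; normalized to cell wells and media blanks.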

Assay [6] in a line: Primary qHTS to identify inhibitors of SARS-CoV-2 cell entry (AID 1645846). Further: nearly all actives have a fitted effect of over 45% in size. Further: potency means the concentration at half of the fitted maximal effect. The following applies: activity change, negative = inhibition: at 57.1 µM (top of the series) unless noted. In a few lines:
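Using luciferase-reporting pseudoviruses carrying Wuhan-Hu-1 spike, the screen tracks entry into stably ACE2-expressing cells over 48 hr. Activity is expressed relative to spike particles versus particles lacking any fusion protein.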

A further assay has as its system CRL-7250. Nature of the assay: qHTS assay to identify novel small-molecules to repurpose for Merkel cell carcinoma treatment (AID 1296009; active means well fitted curve in the direction sought with a large enough effect; an effect the other way counts as inactive or inconclusive; further: nearly all actives have a fitted effect of over 60% in size). The following applies: MCC and control cell lines, CellTiter-Glo viability, 72 h; series mostly up to 92 µM. Summed up: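 72 hr, 37 degree celsius; NPC 8-pt / MIPE 11-pt dose response; compound pinned in DMSO; CellTiter-Glo, 10 min RT, luminescence; normalized to no-cell and DMSO controls.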

Assay [7] has as its target Alpha-galactosidase (Coffea arabica) (UniProt Q42656). Put plainly: Counterscreen for Glucocerebrosidase Inhibitors: qHTS Assay for Coffee Bean alpha-Galactosidase at pH 4.5 (AID 957; active means well fitted curve in the direction sought with a large enough effect; an effect the other way counts as inactive or inconclusive;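 further: plate controls were enzyme alone for no effect and no enzyme for full effect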). Summed up:
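Coffee bean alpha-galactosidase 2 nM, substrate 4-MU-alpha-Gal 80 uM, pH 4.5 citrate/Tween-20, 20 min RT. Cpd titration 0.7 nM–77 uM. Stop pH 10, fluorescence 365/440 nm; Hill-equation AC50.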

For assay [8] the target is unchanged. Put plainly: Counterscreen for Glucocerebrosidase Inhibitors: qHTS Assay for Coffee Bean alpha-Galactosidase at pH 5.9 (AID 998; active means well fitted curve in the direction sought with a large enough effect; an effect the other way counts as inactive or inconclusive;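 further: plate controls were uninhibited enzyme for no effect and no-enzyme basal signal for full effect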). In a few lines:
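Compounds were titrated from 0.7 nM to 77 uM against green coffee bean alpha-galactosidase (2 nM) using 80 uM fluorogenic 4-methylumbelliferyl substrate. After 20 min at room temperature, reactions were stopped at pH 10 and read by fluorescence.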

Assay [9] in a line: Validation screen for inhibitors of Lassa infection (AID 463096). Further: on the % scale 0 is the no-effect control and ±100 the full control effect.
A short description of assay [10]: Inducers of the Endoplasmic Reticulum Stress Response (ERSR) in human glioma: Validation (AID 504836; active means well fitted curve in the direction sought with a large enough effect; an effect the other way counts as inactive or inconclusive; further: 0% is about no effect). Summed up: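 ERSR induction read as luciferase luminescence (Bright-Glo, 10 min at room temperature) in stably transfected human U87-MG glioma cells exposed to compounds for 16 h, using GRP78 as sensor.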
Assay [11] is described as follows: qHTS profiling of the MIPE4 collection as inhibitors of Plasmodium falciparum (3D7) proliferation (AID 743344; call rule not given here;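 further: scaled between DMSO vehicle wells and 0.29 µM artemisinin as full inhibition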). The following applies: P. falciparum 3D7 in erythrocytes, SYBR Green DNA fluorescence, 72 h; at 28.5 µM (top of the series) unless noted. Summed up:
(§1)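 Erythrocytes infected with P. falciparum (0.3% parasitemia, 2.5% hematocrit) incubated with compounds 72 h at 37 C, 5% CO2. Lysis with saponin/Triton buffer containing SYBR Green I, overnight at room temperature in the dark; DNA fluorescence (485/535 nm) normalised to 0.29 uM artemisinin and DMSO.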

Assay [12] in a line: qHTS profiling of the MIPE4 collection as inhibitors of Plasmodium falciparum (DD2) proliferation (AID 743345; call rule not given here). The conditions noted are these: P. falciparum Dd2 in erythrocytes, SYBR Green DNA, 72 h; at 28.5 µM (top of the series) unless noted. In a few lines: as §1

Nucleoprotein (Lymphocytic choriomeningitis virus (strain Armstrong)), sequence (P09992 whole entry, looked up): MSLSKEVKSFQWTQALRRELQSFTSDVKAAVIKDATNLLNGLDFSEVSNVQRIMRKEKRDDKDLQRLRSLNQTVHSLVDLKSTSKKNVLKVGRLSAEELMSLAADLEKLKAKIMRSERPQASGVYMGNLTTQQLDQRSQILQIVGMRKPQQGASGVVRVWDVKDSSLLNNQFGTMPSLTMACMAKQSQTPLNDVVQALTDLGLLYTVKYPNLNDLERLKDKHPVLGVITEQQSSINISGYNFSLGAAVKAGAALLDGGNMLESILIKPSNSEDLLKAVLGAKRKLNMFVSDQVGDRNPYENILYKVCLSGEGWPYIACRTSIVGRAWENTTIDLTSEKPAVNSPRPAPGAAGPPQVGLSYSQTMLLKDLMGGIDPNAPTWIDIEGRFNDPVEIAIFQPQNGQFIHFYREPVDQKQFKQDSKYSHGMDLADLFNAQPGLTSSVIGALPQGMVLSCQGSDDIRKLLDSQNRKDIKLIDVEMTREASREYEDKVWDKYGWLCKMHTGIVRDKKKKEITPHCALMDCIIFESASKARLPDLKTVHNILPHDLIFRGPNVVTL
Alpha-galactosidase (Coffea arabica), sequence (Q42656 whole entry, looked up): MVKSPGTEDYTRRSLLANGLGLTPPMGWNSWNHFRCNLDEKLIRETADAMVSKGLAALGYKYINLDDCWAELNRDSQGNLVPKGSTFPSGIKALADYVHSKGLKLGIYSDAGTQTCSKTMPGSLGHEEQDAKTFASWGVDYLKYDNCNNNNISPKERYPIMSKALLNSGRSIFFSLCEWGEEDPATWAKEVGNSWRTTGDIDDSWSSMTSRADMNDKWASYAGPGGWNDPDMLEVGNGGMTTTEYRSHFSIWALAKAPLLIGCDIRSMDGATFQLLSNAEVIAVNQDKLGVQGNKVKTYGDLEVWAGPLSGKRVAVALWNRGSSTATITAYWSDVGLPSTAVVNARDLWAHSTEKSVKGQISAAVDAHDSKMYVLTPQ

For `CC1CNc2c(cccc2S(=O)(=O)N[C@@H](CCCN=C(N)N)C(=O)N2CC[C@@H](C)C[C@@H]2C(=O)O)C1` (stereo not given in full), the Potency entry (in assay [1]; in [2]; in assay [3]; in [4]; in [5]; in the assay on CRL-7250) was “inactive” each time. The activity change, negative = inhibition in assay [6] is -11.7%.

For the molecule `O=[N+]([O-])c1ccc(-c2nc(-c3ccc(F)cc3)c(-c3ccncc3)[nH]2)cc1`, the call in assay [7], in assay [8] and in assay [10] was inactive. Moreover, the Potency result (in assay [9]; in [1]; in [2]; in assay [3]; in assay [4]; in the assay on CRL-7250) was “inactive” in each case.

As for `COc1ccc2cc(-c3nc(-c4ccc(S(C)=O)cc4)[nH]c3-c3ccncc3)ccc2c1` (stereo not given), the Potency result (in [1]; in the assay on CRL-7250) was “inactive” throughout. Moreover, the Potency in [2] is 24.3 µM (active); in [3], 4.85 µM (active); in [4] it was 17.2 µM (active); in [6], 31.6 µM (active).

In turn, `CC(C)N(CC[C@H](c1ccccc1)c1cc(CO)ccc1O)C(C)C` came in with a parasite growth, % of DMSO control in assay [11] of 81.5%. Further, the parasite growth remaining, % of DMSO control (lower = more inhibition) in assay [12] was 83.7%. Besides, the Potency entry (in assay [1]; in assay [2]; in assay [3]; in [4]; in the assay on CRL-7250) was “inactive” each time.

Regarding `COc1cc(F)c(C(C)C)cc1-c1ccc(C(F)(F)F)cc1CN1C(=O)O[C@H](c2cc(C(F)(F)F)cc(C(F)(F)F)c2)[C@@H]1C`, the Potency result (in assay [1]; in assay [5]; with CRL-7250) was “inactive” in each case. The Potency in assay [2] is 0.0273 µM (active); in [3], 0.0193 µM (active). Besides, the activity change, negative = inhibition in assay [6] was -5.3%.

(Values after PubChem BioAssay (NCATS).)
